# Paper PMC5700166
# Molecular target: T1, GST-Nv-NF-kB (Ser allele) (Nematostella vectensis, UniProt A7UNT2 2-411)
# T1 sequence: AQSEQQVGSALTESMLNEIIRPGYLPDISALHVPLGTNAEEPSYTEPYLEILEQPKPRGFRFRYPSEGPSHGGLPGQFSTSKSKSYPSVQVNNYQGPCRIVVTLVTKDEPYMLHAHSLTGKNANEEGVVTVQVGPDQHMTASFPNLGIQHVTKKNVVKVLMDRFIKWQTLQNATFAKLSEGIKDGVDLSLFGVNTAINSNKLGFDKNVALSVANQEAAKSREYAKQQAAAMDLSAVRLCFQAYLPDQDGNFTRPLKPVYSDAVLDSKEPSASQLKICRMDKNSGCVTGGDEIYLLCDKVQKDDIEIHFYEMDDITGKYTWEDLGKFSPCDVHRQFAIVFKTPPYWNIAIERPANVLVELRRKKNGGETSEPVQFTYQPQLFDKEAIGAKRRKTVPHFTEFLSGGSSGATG
# Assay: protein-binding microarray (PBM); PBM: ~300 nM protein, 6 mM HEPES pH 7.8, 80 mM KCl, 0.5 mM EDTA, 0.5 mM EGTA, 6% glycerol, 35 ng/ul poly-dIdC, 1% milk, 1 h, room temperature; Ap Aiptasia and Nv Nematostella (sea anemones) / Co Capsaspora / Aq Amphimedon (sponge) / Dm Drosophila / Hu human; RHD is the Rel homology domain; high values mean tight binding
# Details: dsDNA, one strand shown
row,Sequence,binding signal [z-score]
1,CCGATTAACATCAGACCCCCCCCTGATGTTAATCGGGTCTTGATTCGCTTGACGCTGCTG,3.56
2,CCGATTAACATCATGGGGGGGAATGATGTTAATCGGGTCTTGATTCGCTTGACGCTGCTG,4.89
3,CCGATTAACATCAAAAACCACCCTGATGTTAATCGGGTCTTGATTCGCTTGACGCTGCTG,4.22
4,CCGATTAACATCACCCCCCCCCCTGATGTTAATCGGGTCTTGATTCGCTTGACGCTGCTG,5.24
5,CCGATTAACATCAGAACCCCCCCTGATGTTAATCGGGTCTTGATTCGCTTGACGCTGCTG,5.04
6,CCGATTAACATCAATAAAATCCCTGATGTTAATCGGGTCTTGATTCGCTTGACGCTGCTG,4.09
7,CCGATTAACATCAGTGTCCCGTTTGATGTTAATCGGGTCTTGATTCGCTTGACGCTGCTG,1.48
8,CCGATTAACATCAGGGATGCCCCTGATGTTAATCGGGTCTTGATTCGCTTGACGCTGCTG,4.08
9,CCGATTAACATCAGTTGTCCCGCTGATGTTAATCGGGTCTTGATTCGCTTGACGCTGCTG,1.42
10,CCGATTAACATCAAGCCCCCCCCTGATGTTAATCGGGTCTTGATTCGCTTGACGCTGCTG,4.25
11,CCGATTAACATCACCCCCTCCCCTGATGTTAATCGGGTCTTGATTCGCTTGACGCTGCTG,3.78
12,CCGATTAACATCAAGGGGGATACTGATGTTAATCGGGTCTTGATTCGCTTGACGCTGCTG,5.52
13,CCGATTAACATCAAGGGGGAGGGTGATGTTAATCGGGTCTTGATTCGCTTGACGCTGCTG,3.99
14,CCGATTAACATCAAATAAGCCCCTGATGTTAATCGGGTCTTGATTCGCTTGACGCTGCTG,4
15,CCGATTAACATCAGGAAATACCCTGATGTTAATCGGGTCTTGATTCGCTTGACGCTGCTG,6.46
16,CCGATTAACATCAGGGACGCCCCTGATGTTAATCGGGTCTTGATTCGCTTGACGCTGCTG,3.51
17,CCGATTAACATCAGGGGGGGAGATGATGTTAATCGGGTCTTGATTCGCTTGACGCTGCTG,4.31
18,CCGATTAACATCAGGCCTTCCCCTGATGTTAATCGGGTCTTGATTCGCTTGACGCTGCTG,5.25
19,CCGATTAACATCAAAAAATCACCTGATGTTAATCGGGTCTTGATTCGCTTGACGCTGCTG,5.57
20,CCGATTAACATCAAGGGGGGGATTGATGTTAATCGGGTCTTGATTCGCTTGACGCTGCTG,6.32
21,CCGATTAACATCATCAGGGGGGATGATGTTAATCGGGTCTTGATTCGCTTGACGCTGCTG,3.78
22,CCGATTAACATCAGGAACCCCCCTGATGTTAATCGGGTCTTGATTCGCTTGACGCTGCTG,5.44
23,CCGATTAACATCAGGGGGAGTACTGATGTTAATCGGGTCTTGATTCGCTTGACGCTGCTG,5.81
24,CCGATTAACATCAAATTGGGAAATGATGTTAATCGGGTCTTGATTCGCTTGACGCTGCTG,2.19
25,CCGATTAACATCAGGCATCCCCCTGATGTTAATCGGGTCTTGATTCGCTTGACGCTGCTG,4.92
